# The sample as a whole holds a higher share of hits than the screen did.
# CRE-bla Fsk: Cell signaling CRE-BLA (Fsk stim). Potency, µM (titrated, usually from 38.2 µM), for the others: at the top dose activity change, negative = inhibition, usual class: activators. 71,000 compounds, 2.5% hits. CHO CRE-bla reporter (cAMP response element driving beta-lactamase), forskolin EC10, beta-lactamase ratio; active = well fitted activation curve with a large enough effect in the signal ratio, with a control signal flat, not every such curve was filed as active; inconclusive = small, poorly fitted or top-dose-only effect, or effect the other way, or a change in a side signal; the % refers to the signal ratio; note: potency is the fitted concentration of half-maximal effect; % of control where 0% means no effect
#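 Reporter-gene assay: CHO cells with beta-lactamase behind cAMP responsive elements, co-treated with compound and EC10 NKH 477 for 3 hours at 37 degrees Celsius. Activity came from the 460/530 nm CCF4 emission ratio.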
# HBB splicing: qHTS Assay for Modulators of Hemoglobin Beta Chain Splicing; HBB splicing reporter cell assay, activation; EGFP reporter with mutant IVS2-654 intron; response scale: normalised to 500 nM splice-correcting PNA; Potency, µM (series often up to 46.1 µM), for the others: top-dose activation, usual class: activators; 65,000 compounds, 0.06% hits; AID 925, 2007; note: potency is the fitted concentration of half-maximal effect; 0% is about no effect
#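 HeLa cells stably expressing EGFP interrupted by mutant beta-globin intron 2 (IVS2-654), 500/well in 2% FCS. Treated with compound for 2 days at 37C. Splicing correction scored as total well GFP intensity (488 nm excitation, 500-520 nm emission); 500 nM antisense PNA served as control.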
# IkB sig inh: IkB Signaling; ABC-DLBCL IkBa-CBG/CBR dual luciferase ratio, 4 h; response scale: scaled: untreated 0%, proteasome inhibitor 100%; AID 445, 2006; Potency, µM (titrated, usually from 57.1 µM), inactives show at the top dose IkBa stabilization activation; 110,000 compounds, 0.04% hits; active = well fitted curve in the direction sought with a large enough effect in the signal ratio, not every such curve was filed as active; inconclusive = small, poorly fitted or top-dose-only effect, or a change in a side signal; the % refers to the signal ratio;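 note: potency is the fitted concentration of half-maximal effect; the direction sought is a rising ratio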
#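 Luminescence ratio of IκBα-fused green versus native red beetle luciferase in OCI-Ly3 cells, 4 h post-doxycycline with compound; red signal alone, scaled from basal (0%) to zero light (-100%), flagged nonspecific or cytotoxic effects.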
# Peg3 imprint: qHTS Assay for Compounds that Induce Erasure of Genomic Imprints | mouse ES Peg3-LacZ reporter, beta-gal luminescence, 40 h | Potency, µM (doses to about 60.7 µM), for inactives: at the highest dose activity change, positive = activation, actives largely listed as activators | 110,000 compounds, 0.02% hits | AID 1948, 2009; note: potency is the fitted concentration of half-maximal effect
#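 Readout: BetaGlo luminescence (5 min, room temp) for LacZ from the normally silent maternal Peg3 allele in female Peg3LacZ-Neo ES cells. Cells 300/well, 40 h, 37C, 5% CO2. Data normalized per plate to negative controls.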
# Epigenetic mod: qHTS Assay for Epigenetic Modulators; Potency, µM (titrated, usually from 46.1 µM), without a hit: top-dose GFP derepression (activation); 68,000 compounds, 0.09% hits; mouse C127i GFP locus derepression, cytometry, 30 h; note: % of control where 0% means no effect
#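 Read-out is the number of GFP-positive cells, scored as fluorescent objects 20 to 120 um wide, reflecting derepression of a silenced CMV-GFP reporter in murine C127i cells after 30 h compound exposure at 37 C.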
# Starred values were filed as active, the others as inactive; ? = inconclusive; / = not tested or not shown; [ ] = dose if it differs, or a comment. Unless noted, calls come from the whole dose curve; as a rule, active = well fitted curve in the direction sought with a large enough effect; inconclusive = small, poorly fitted or top-dose-only effect, or another doubt; inactive = no such curve, though single readings can be large; an effect the other way counts as inactive or inconclusive.
SMILES,CRE-bla Fsk,HBB splicing,IkB sig inh,Peg3 imprint,Epigenetic mod
COCCn1c(=O)c(-c2ccc(F)c(F)c2)nc2cncnc21,16µM*,0%,1%[11.4 µM],/,5%[9.22 µM]
O=c1c(CCc2ccccc2)nc2cnc(Oc3ccccc3)nc2n1C[C@H]1CCCO1,13µM*,1%,0%[11.4 µM],/,0%[9.22 µM]
COc1ccc(C2=Nn3c(nnc3-c3ccccc3)SC2)cc1OC,/,/,/,/,-4%[20.6 µM]
c1ccc(-c2nc(-n3ccnc3)nc(-n3ccnc3)n2)cc1,1.3µM*,0%,?,-21%,-2%
Cc1ccc(-c2nn(C)c(=O)c3ccccc23)cc1S(=O)(=O)N1CCCC1,3.2µM*,-1%,?,-6%,/
CCOc1ccc(CCNC(=O)c2cc3sc(CC)cc3n2C)cc1OCC,/,/,?,8%[10.9 µM],/
O=C(NCc1ccccn1)C1COc2ccccc2O1 (centres undefined),10µM*,-1%,-4%,-8%,3%
CCN(CC)c1nc(SCC(=O)O)nc(N(CC)CC)n1,3%,-1%,-1%,-26%,-3%
CCOCCCn1c(=NC(C)=O)c(C(=O)OCC)cc2c(=O)n3ccccc3nc21,13µM*,0%[0.369 µM],-1%,-5%,0%
CC(C)C(=O)NC(c1ccco1)c1ccc2cccnc2c1O (centres undefined),4%,-2%[9.22 µM],?,-31%,4µM*
CCc1cccc(NC(=O)CN2C(=O)COc3ccc(S(=O)(=O)Nc4ccccc4)cc32)c1,/,/,-2%,-4%[10.9 µM],/
Nc1ccc(-c2nc3ccc(-c4nc5ccccc5o4)cc3[nH]2)cc1,13µM*,0%,4%,-23%,0%
O=C(Nc1ccc(Br)cc1)C1CCCN1S(=O)(=O)c1ccc(F)cc1 (centres undefined),/,/,?,-7%[10.9 µM],/
CCCc1nnc2n1N=C(c1ccc(OC)c(OC)c1)CS2,6.3µM*,-3%[57.5 µM],-3%,-18%,-1%
CC(C)CCC[C@@H](C)[C@H]1CC[C@H]2[C@@H]3CC=C4C[C@@H](O)CC[C@]4(C)[C@H]3CC[C@]12C,/,/,/,-4%,/
COc1ccc(S(=O)(=O)NCc2ccco2)cc1-c1nnc2c3ccccc3c(C)nn12,5µM*,6%,-2%,-13%,3%
CSc1ccc(CNC(=O)Cc2csc3ccccc23)cc1,/,/,?,7%[10.9 µM],/
C[C@@]12C[C@H](O)C3[C@H](CCC4=CC(=O)CC[C@]43C)[C@H]1CC[C@@H]2c1csc(N)n1 (some centres undefined),/,/,/,-25%[10.9 µM],/
O=c1c(-c2ccccc2)nc2cnc(N3CCOCC3)nc2n1C[C@H]1CCCO1,2µM*,-1%,-2%[11.4 µM],1%,-2%[9.22 µM]
CCC(Sc1nc2n[nH]c(C)c2c(=N)n1-c1cccc(Cl)c1)C(=O)NCCOC (centres undefined),13µM*,-1%,-2%,-14%,5%
COc1cccc(C(=O)N2CCc3cc(OC)c(OC)cc3C2COc2ccc3c(C)cc(=O)oc3c2)c1 (centres undefined),/,/,0%,-11%[10.9 µM],/
CCn1ccc2c(OCC(=O)Nc3ccc(OC)cc3OC)cccc2c1=O,/,/,?,-10%[10.9 µM],/
Cc1cc(C)cc(NC(=O)C2CCN(S(=O)(=O)c3cccc(-c4noc(C)n4)c3)CC2)c1,/,/,?,24%[10.9 µM],/
CCOc1ccc(Nc2cc(C)nc(-n3nc(C)cc3C)n2)cc1,13µM*,9%[0.369 µM],2%,-33%,16µM*
COc1ccccc1NC(=O)CSc1nc2nc(C)cc(C)c2c(=O)[nH]1,10µM*,-1%,3%,-1%,-6%
COc1ccccc1NC(=O)CSc1ncn[nH]1,-1%,-1%,-3%,-6%,-2%
COC(=O)c1ccc(Nc2nc(-c3ccc(C)cc3)nc3ccccc23)cc1,/,/,?,-23%[10.9 µM],/
COc1ccc(CCNc2oc(/C=C/c3ccc(OC)c(OC)c3)nc2C#N)cc1,/,/,1%,-9%[10.9 µM],/
Cc1ccc(OCC(=O)Nc2nonc2-c2ccc(C)c(C)c2)cc1C,/,/,-2%,-6%[10.9 µM],/
Cc1ccc(OCCN2CCN(C(=O)CCC(=O)Nc3nnc(C)s3)CC2)cc1,7.9µM*,-2%,1%,-7%,5%

# Source: PubChem
